PubChem BioAssay (Tox21)
Inconclusive results are not listed. Unmarked numbers belong to inactive results. Calls come from the whole dose curve; as a rule, active = well fitted cell-killing curve with a large enough effect in the repeat runs; inconclusive = weak or mixed curves, or effect the other way; inactive = flat fitted curve, though single readings scatter.

Test: qHTS assay to identify small molecule antagonists of the estrogen related receptor signaling pathway with the pleiotropic PPARgamma coactivator (PGC) cell viability counter screen (AID 1224822;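 note: viability read after 17.5 h compound exposure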)
Details: ERR/PGC reporter cell line viability counter screen; series mostly up to 46.1 µM; viability change, negative = cytotoxic: at the top concentration
Description: National Center for Advancing Translational Sciences [NCATS]
NIH Chemical Genomics Center [NCGC]
U.S. Environmental Protection Agency [EPA]
National Institutes of Environmental Health Sciences [NIEHS]
National Toxicology Program [NTP]
U.S. Food and Drug Administration [FDA]
Estrogen related receptors (ERRs), the first orphan nuclear receptors discovered, play an important role in the control of cellular energy metabolism. ERRs are required for high-energy production in response to the environmental challenges. The pleiotropic PPARgamma coactivator (PGC) is a major partner of ERR and a key regulator in energy homeostasis. Together they have been implicated in the etiology of metabolic disorders such as Type 2 diabetes and metabolic syndrome. ERR-alpha was also identified as an adverse marker for breast cancer progression; ERR-alpha-positive tumors have a poor prognosis. To screen and to identify environmental compounds that perturb the ERR and PGC/ERR signaling pathways could provide valuable information for potential therapeutic or preventive measures in the treatment of metabolic disease. To differentiate true PGC/ERR antagonists or agonist from cytotoxic substances, the assay is multiplexed with cell viability assay.
Tox21 Assay Protocol Summary:
The PGC/ERR cells were dispensed at 2,000 cells/5 ul/well in 1536-well white plates using a Multidrop dispenser. After the assay plates were incubated at a 37 C/5% CO2 incubator for 6 hours, 23 nL of compounds dissolved in DMSO, positive and negative controls or DMSO only was transferred to the assay plate by a pin tool. The plates were incubated at 37 C for 17.5 hours. 1 ul/well of CellTiter-Fluor reagent was added into the assay plates using a Flying Reagent Dispenser. After 30 min incubation at 37 C/5% CO2, the fluorescence intensity in the plates was measured using a ViewLux plate reader.
% is set by controls: 0 for no effect and ±100 for the full control effect.

SMILES	viability change, negative = cytotoxic [%]
CC1=C(CC(=O)O)c2cc(F)ccc2/C1=C\c1ccc(S(C)(=O)=O)cc1	-4.64
CC(C)NCC(O)COc1ccc(CCOCC2CC2)cc1 (configuration not stated)	5.67
NC/C=C/C(=O)O	19
NC1=NCC2c3ccccc3Cc3ccccc3N12 (configuration not stated)	0.339
Cc1nnc(SCC2=C(C(=O)O)N3C(=O)[C@@H](NC(=O)Cn4cnnn4)[C@H]3SC2)s1	8.64
COc1ccccc1N1CCN(CCCNc2cc(=O)n(C)c(=O)n2C)CC1	-2.21
CCCN(CCC)C(=O)C(CCC(=O)O)NC(=O)c1ccccc1 (configuration not stated)	8.4
CCCCNc1cc(C(=O)O)cc(S(N)(=O)=O)c1Oc1ccccc1	1.07
O=C1N(c2ccccc2)c2ccccc2C1(Cc1ccncc1)Cc1ccncc1	1.13
CC(=O)Oc1cc(C(C)C)c(OCCN(C)C)cc1C	10.9
CNCCC(Oc1ccccc1OC)c1ccccc1 (configuration not stated)	2.93
CO[C@@]1(NC(=O)CSCC#N)C(=O)N2C(C(=O)O)=C(CSc3nnnn3C)CS[C@@H]21	11.9
CN1CCC[C@@H]1Cc1c[nH]c2ccc(CCS(=O)(=O)c3ccccc3)cc12	-12.9
CN1CCN(C2=Nc3ccccc3Oc3ccc(Cl)cc32)CC1	-7.54
O=C(O)CN(CCN(CC(=O)O)CC(=O)O)CCN(CC(=O)O)CC(=O)O	-8.54
CN(C)CC[C@@H](c1ccc(Cl)cc1)c1ccccn1	7.85
C[C@]12CCC(=O)C=C1CC[C@@H]1[C@@H]2CC[C@@]2(C)[C@H]1CC[C@]2(O)C(=O)CO	0.0847
